Results: PubChem BioAssay (NCI)
Compounds without any hit were thinned out: in the full panel of roughly 79,000, 15% have a hit. Unmarked numbers belong to inactive results. Active and inactive are the calls of the source. Rule as the data show it: active = growth inhibition above about 70%; inactive = the rest.

Key:
[1] = NCI Yeast Anticancer Drug Screen. Data for the rad50 strain (AID 155);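 also: 0% = growth of vehicle-only cultures of the same strain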; conditions: S. cerevisiae rad50 strain growth inhibition, stronger effect = higher value
Method in brief: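 DNA repair mutant yeast, compound exposure, growth read-out; inhibition is taken relative to vehicle.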

[2] = NCI Yeast Anticancer Drug Screen. Data for the mec2-1 strain (AID 157); conditions: S. cerevisiae mec2-1 strain, stronger effect = higher value
Method in brief: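 Yeast mec2-1 mutant treated with compound. Readout: growth inhibition vs vehicle controls.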

[3] = NCI Yeast Anticancer Drug Screen. Data for the sgs1 mgt1 strain (AID 161);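 also: 0% = growth of cultures given vehicle only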; conditions: S. cerevisiae sgs1 mgt1 strain, stronger effect = higher value
Method in brief: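 Genetically altered yeast, compound exposure, growth inhibition relative to vehicle.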

[4] = NCI Yeast Anticancer Drug Screen. Data for the cln2 rad14 strain (AID 165);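 also: 0% = growth equal to vehicle treated cultures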; conditions: S. cerevisiae cln2 rad14 strain, stronger effect = higher value
Method in brief: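 cln2 rad14 yeast strain; compound exposure; growth inhibition read vs vehicle controls.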

[5] = NCI Yeast Anticancer Drug Screen. Data for the bub3 strain (AID 167); conditions: S. cerevisiae bub3 mutant strain, stronger effect = higher value
Method in brief: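 In this screen, a yeast mutant lacking normal mitotic checkpoint function is challenged with compound. Relative growth versus vehicle gives the inhibition value.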

[6] = NCI Yeast Anticancer Drug Screen. Data for the mlh1 rad18 strain (AID 175); conditions: S. cerevisiae mlh1 rad18 strain growth inhibition, stronger effect = higher value
Method in brief: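 Yeast w/ defined DNA-repair lesions; compound exposure; growth vs vehicle controls → % inhibition.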

[7] = at 5.0 µM (retest, dose inferred, filed as 0.5)
[8] = at 50.0 µM (retest, dose inferred, filed as 5.0)

SMILES	growth inhibition [1, 7]	growth inhibition [1, 8]	growth inhibition ([1]; at 50.0 µM)	growth inhibition [2, 7]	growth inhibition [2, 8]	growth inhibition ([2]; at 50.0 µM)	growth inhibition [3, 7]	growth inhibition [3, 8]	growth inhibition ([3]; at 50.0 µM)	growth inhibition [4, 7]	growth inhibition [4, 8]	growth inhibition ([4]; at 50.0 µM)	growth inhibition [5, 7]	growth inhibition [5, 8]	growth inhibition ([5]; at 50.0 µM)	growth inhibition [6, 7]	growth inhibition [6, 8]	growth inhibition ([6]; at 50.0 µM)
CCC(=O)Oc1c(Cl)cc(Cl)c(Cl)c1Cl	4%	56%	43.4%	6%	59%	14.2%	2%	79% (active)	48.1%	-3%	30%	5.45%	-3%	54%	14.2%	16%	90% (active)	74.3% (active)
CC/S(=N\S(=O)(=O)c1ccc(C)cc1)c1cccc[n+]1[O-] (centres undefined)	83% (active)	97% (active)	96.1% (active)	82% (active)	99% (active)	96.7% (active)	79% (active)	98% (active)	98% (active)	51%	98% (active)	91.2% (active)	85% (active)	98% (active)	96.3% (active)	87% (active)	98% (active)	95.4% (active)
CC(C)(Cl)C(Cl)CC/C(CBr)=C(\Cl)CBr (centres undefined)	10%	99% (active)	73.5% (active)	17%	99% (active)	92.3% (active)	-11%	98% (active)	92% (active)	21%	95% (active)	90.2% (active)	4%	94% (active)	92% (active)	11%	99% (active)	4.4%
Cc1ccc2c(c1)C(O)(c1ccccc1)C(c1ccccc1)C(c1ccccc1)O2 (centres undefined)	78% (active)	83% (active)	93.9% (active)	56%	92% (active)	94.3% (active)	69%	87% (active)	93.7% (active)	59%	62%	90.4% (active)	87% (active)	91% (active)	89.5% (active)	66%	88% (active)	93.6% (active)
Nc1ccc2nc3ccccc3nc2c1	-11%	95% (active)	97% (active)	-11%	60%	81% (active)	-22%	77% (active)	64.8%	-10%	44%	74% (active)	-4%	78% (active)	75.8% (active)	4%	90% (active)	88.4% (active)
CCCCCCCCCCCCCC/[N+]([O-])=C/c1ccc([N+](=O)[O-])o1	7%	18%	50.1%	2%	10%	45.3%	8%	70% (active)	50.1%	8%	13%	29.8%	0%	14%	78% (active)	8%	79% (active)	54.2%
COc1cc(/C=C2\CC(C)C/C(=C\c3ccc(O)c(OC)c3)C2=O)ccc1O (centres undefined)	84% (active)	83% (active)	74.5% (active)	91% (active)	89% (active)	83.6% (active)	92% (active)	90% (active)	77.7% (active)	70% (active)	89% (active)	81.6% (active)	91% (active)	89% (active)	80.8% (active)	84% (active)	90% (active)	66.5%
N#CN1CCCC(O)c2sc3ccccc3c2CC1 (centres undefined)	3%	9%	56.4%	1%	17%	11.5%	1%	3%	38.9%	3%	-7%	9.85%	-2%	1%	7.3%	–	–	–
Cc1ccc(S(=O)(=O)NNC(C[N+](=O)[O-])c2ccccc2)cc1 (centres undefined)	69%	99% (active)	96.9% (active)	5%	100% (active)	44.4%	23%	99% (active)	96.2% (active)	8%	74% (active)	70.7% (active)	17%	99% (active)	92.7% (active)	–	–	–
O=C(CC1(O)C(=O)Nc2c(Cl)cccc21)c1ccc(Cl)cc1 (centres undefined)	9%	45%	18.6%	8%	29%	20.8%	-19%	36%	33.8%	17%	71% (active)	19.4%	10%	72% (active)	19.4%	-7%	54%	28.3%
